From PubChem BioAssay AID1159580 (chemical genetic matrix, 2015)
About 2,000 (36%) of roughly 5,500 compounds were called active. Another 18% or so got no clear call; they are omitted. No stated cut-off is given here; in the data, active means normalized growth mostly below about 0.91 (no sharp cut-off); inconclusive means no clear call, values can overlap the other calls; inactive means mostly above about 0.92. The list shows a part of the results.

Test: chemical genetic growth profiling, strain panel (AID 1159580);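 further: tested at 20 µM; growth read once vehicle control cultures reached saturation at 30 °C; 1 = growth at the plate median or of vehicle wells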
Conditions: growth OD

Measured: normalized growth

COc1ccc(-c2cc(=O)c3c(O)cc(O)cc3o2)cc1
active: S. cerevisiae deletion strains, locus YLR113W, strain HOG1, stronger effect = lower value 0.694 | S. cerevisiae deletion strains, locus YNL183C, strain NPR1, stronger effect = lower value 0.784 | S. cerevisiae deletion strains, locus YPL256C, strain CLN2, stronger effect = lower value 0.756
inactive: S. cerevisiae deletion strains, locus YJR075W, strain HOC1, stronger effect = lower value 0.976 | S. cerevisiae deletion strains, locus YKL009W, strain mrt4, stronger effect = lower value 0.94 | S. cerevisiae deletion strains, locus YKL068W, stronger effect = lower value 0.979 | S. cerevisiae deletion strains, locus YKL085W, strain MDH1 (second series), stronger effect = lower value 0.98 | S. cerevisiae deletion strains, locus YKL085W, strain MDH1, stronger effect = lower value 0.98 | S. cerevisiae deletion strains, locus YKL160W, strain elf1, stronger effect = lower value 0.928 | S. cerevisiae deletion strains, locus YKL190W, strain CNB1, stronger effect = lower value 0.985 | S. cerevisiae deletion strains, locus YKR001C, strain vps1, stronger effect = lower value 0.991 | S. cerevisiae deletion strains, locus YKR026C, strain gcn3, stronger effect = lower value 0.994 | S. cerevisiae deletion strains, locus YKR091W, strain srl3, stronger effect = lower value 0.997 | S. cerevisiae deletion strains, locus YLL001W, strain dnm1, stronger effect = lower value 0.954 | S. cerevisiae deletion strains, locus YLL026W, stronger effect = lower value 0.997 | S. cerevisiae deletion strains, locus YLL041C, strain sdh2, stronger effect = lower value 0.996 | S. cerevisiae deletion strains, locus YLR027C, strain aat2, stronger effect = lower value 0.97 | S. cerevisiae deletion strains, locus YLR039C, strain RIC1, stronger effect = lower value 0.975 | S. cerevisiae deletion strains, locus YLR058C, strain SHM2, stronger effect = lower value 0.998 | S. cerevisiae deletion strains, locus YLR102C, strain apc9, stronger effect = lower value 0.984 | S. cerevisiae deletion strains, locus YLR221C, strain rsa3, stronger effect = lower value 0.986 | S. cerevisiae deletion strains, locus YLR258W, strain gsy2, stronger effect = lower value 0.97 | S. cerevisiae deletion strains, locus YLR262C, strain YPT6 (second series), stronger effect = lower value 0.908 | S. cerevisiae deletion strains, locus YLR262C, strain YPT6, stronger effect = lower value 0.92 | S. cerevisiae deletion strains, locus YLR268W, strain sec22, stronger effect = lower value 0.985 | S. cerevisiae deletion strains, locus YLR320W, strain mms22, stronger effect = lower value 0.97 | S. cerevisiae deletion strains, locus YLR330W, strain CHS5, stronger effect = lower value 0.989 | S. cerevisiae deletion strains, locus YLR342W, strain FKS1 (second series), stronger effect = lower value 1.11 | S. cerevisiae deletion strains, locus YLR342W, strain FKS1, stronger effect = lower value 1.01 | S. cerevisiae deletion strains, locus YLR357W, strain rsc2, stronger effect = lower value 1.01 | S. cerevisiae deletion strains, locus YLR370C, strain arc18, stronger effect = lower value 0.98 | S. cerevisiae deletion strains, locus YLR371W, strain rom2, stronger effect = lower value 0.99 | S. cerevisiae deletion strains, locus YLR384C, strain iki3, stronger effect = lower value 1.02 | S. cerevisiae deletion strains, locus YLR418C, strain cdc73, stronger effect = lower value 0.957 | S. cerevisiae deletion strains, locus YML016C, strain PPZ1, stronger effect = lower value 1.02 | S. cerevisiae deletion strains, locus YML032C, strain rad52, stronger effect = lower value 1 | S. cerevisiae deletion strains, locus YML120C, strain ndi1, stronger effect = lower value 0.952 | S. cerevisiae deletion strains, locus YML124C, strain tub3, stronger effect = lower value 0.99 | S. cerevisiae deletion strains, locus YMR058W, strain fet3, stronger effect = lower value 0.983 | S. cerevisiae deletion strains, locus YMR078C, strain ctf18, stronger effect = lower value 0.981 | S. cerevisiae deletion strains, locus YMR125W, strain sto1, stronger effect = lower value 0.979 | S. cerevisiae deletion strains, locus YMR129W, stronger effect = lower value 0.991 | S. cerevisiae deletion strains, locus YMR205C, strain PFK2, stronger effect = lower value 0.968 | S. cerevisiae deletion strains, locus YMR223W, strain ubp8, stronger effect = lower value 0.982 | S. cerevisiae deletion strains, locus YMR231W, strain pep5, stronger effect = lower value 1.01 | S. cerevisiae deletion strains, locus YMR263W, strain SAP30, stronger effect = lower value 0.975 | S. cerevisiae deletion strains, locus YMR307W, strain GAS1, stronger effect = lower value 1.21 | S. cerevisiae deletion strains, locus YNL067W, strain RPL9B, stronger effect = lower value 0.946 | S. cerevisiae deletion strains, locus YNL071W, strain lat1, stronger effect = lower value 0.952 | S. cerevisiae deletion strains, locus YNL209W, strain ssb2, stronger effect = lower value 0.967 | S. cerevisiae deletion strains, locus YNL233W, strain BNI4, stronger effect = lower value 0.984 | S. cerevisiae deletion strains, locus YNL248C, strain rpa49, stronger effect = lower value 1.03 | S. cerevisiae deletion strains, locus YNL250W, strain rad50, stronger effect = lower value 0.966 | S. cerevisiae deletion strains, locus YNL271C, strain bni1, stronger effect = lower value 0.98 | S. cerevisiae deletion strains, locus YNL298W, strain CLA4, stronger effect = lower value 0.994 | S. cerevisiae deletion strains, locus YNL307C, strain MCK1, stronger effect = lower value 0.978 | S. cerevisiae deletion strains, locus YNL322C, strain KRE1 (second series), stronger effect = lower value 0.984 | S. cerevisiae deletion strains, locus YNR049C, strain mso1, stronger effect = lower value 0.994 | S. cerevisiae deletion strains, locus YNR052C, strain pop2, stronger effect = lower value 0.973 | S. cerevisiae deletion strains, locus YOL012C, strain htz1 0.966 | S. cerevisiae deletion strains, locus YOL147C, strain pex11, stronger effect = lower value 0.99 | S. cerevisiae deletion strains, locus YOR001W, strain rrp6, stronger effect = lower value 1 | S. cerevisiae deletion strains, locus YOR061W, strain CKA2, stronger effect = lower value 0.991 | S. cerevisiae deletion strains, locus YOR069W, strain VPS5, stronger effect = lower value 1 | S. cerevisiae deletion strains, locus YOR070C, strain gyp1, stronger effect = lower value 0.968 | S. cerevisiae deletion strains, locus YOR080W, strain dia2, stronger effect = lower value 1 | S. cerevisiae deletion strains, locus YOR083W, strain WHI5, stronger effect = lower value 0.917 | S. cerevisiae deletion strains, locus YOR106W, strain vam3, stronger effect = lower value 0.93 | S. cerevisiae deletion strains, locus YOR136W, strain idh2, stronger effect = lower value 0.984 | S. cerevisiae deletion strains, locus YOR144C, strain elg1, stronger effect = lower value 1 | S. cerevisiae deletion strains, locus YOR184W, strain ser1, stronger effect = lower value 0.978 | S. cerevisiae deletion strains, locus YOR231W, strain MKK1, stronger effect = lower value 0.869 | S. cerevisiae deletion strains, locus YOR265W, strain rbl2, stronger effect = lower value 0.984 | S. cerevisiae deletion strains, locus YOR270C, strain vph1, stronger effect = lower value 0.95 | S. cerevisiae deletion strains, locus YOR290C, strain snf2, stronger effect = lower value 0.868 | S. cerevisiae deletion strains, locus YOR316C, strain cot1, stronger effect = lower value 0.987 | S. cerevisiae deletion strains, locus YPL051W, strain arl3, stronger effect = lower value 0.963 | S. cerevisiae deletion strains, locus YPL055C, strain LGE1, stronger effect = lower value 0.982 | S. cerevisiae deletion strains, locus YPL078C, strain atp4, stronger effect = lower value 0.92 | S. cerevisiae deletion strains, locus YPL106C, strain sse1, stronger effect = lower value 0.946 | S. cerevisiae deletion strains, locus YPL240C, strain hsp82, stronger effect = lower value 0.994 | S. cerevisiae deletion strains, locus YPL241C, strain CIN2, stronger effect = lower value 0.999 | S. cerevisiae deletion strains, locus YPR119W, strain clb2, stronger effect = lower value 0.983 | S. cerevisiae deletion strains, locus YPR141C, strain kar3, stronger effect = lower value 0.985 | S. cerevisiae deletion strains, locus YPR163C, strain tif3, stronger effect = lower value 0.991 | S. cerevisiae deletion strains, locus YPR167C, strain met16, stronger effect = lower value 0.985 | S. cerevisiae deletion strains, strain wtn01, stronger effect = lower value 1 | S. cerevisiae strains, strain wild type, stronger effect = lower value 0.991
